The structures appear in SMILES notation. Activity calls are given as the source filed them. Entries that show only a call come without a potency. Calls come from the whole dose curve; as a rule, active = well fitted curve in the direction sought with a large enough effect in the repeat runs; inconclusive = weak or mixed curves; inactive = flat fitted curve, though single readings scatter.

A short description of this experiment: qHTS assay to test for compound auto fluorescence at 460 nm (blue) in HEK293 cell free culture (AID 720681). To be noted: cell-free medium, autofluorescence 405/460 nm (blue); series mostly up to 91.3 µM. An excerpt: U.S. Tox21 Program National Center for Advancing Translational Sciences [NCATS] NIH Chemical Genomics Center [NCGC] U.S. Environmental Protection Agency [EPA] National Institutes of Environmental Health Sciences [NIEHS] National Toxicology Program [NTP] U.S. Food and Drug Administration [FDA] Tox21 Assay Overview: Compound auto fluorescence often interferes with screening of the compound library against various biological targets and signaling pathways. Some of these compounds may have fluorophoric properties. Such properties may interfere with the assay outputs resulting in false positives and/or negatives. To decrease such complications and ensure the compound activities are relevant in terms of biological response, the Tox21 10K compound library was screened for auto fluorescence. From the fluorophores used as reporter signals in our screening assays, the auto fluorescence equivalencies of compounds against three fluorophores have been evaluated: Triamterene, Fluorescein and Rose Bengal sodium for blue, green and red fluorescence, respectively. The fluorescence intensities were measured using Excitation/Emission wavelengths at 405/460nm, 485/535nm and 540/590nm for blue, green and red labels, respectively. This assay includes the blue fluorescence data.
Tox21 Assay Protocol Summary: 5 uL of culture medium (DMEM containing 10% FBS) per well was dispensed into black wall/clear bottom 1536-well plates using a Multidrop Combi Dispenser (ThermoFisher Scientific, Waltham, MA). After 23 nL compound or DMSO vehicle was transferred into assay plate by a pintool work station (Kalypsys, San Diego, CA), fluorescence intensities in the assay plates were measured by an Envision (PerkinElmer, Shelton, CT) plate reader using three labels for measuring blue, green and red fluorescence at […] 460, 535 and 590nm respectively.
On the technique in general: qHTS replaces the single test concentration by a dilution series.
Turning to `CC1=C(C)C(=O)C(CCCCC#CCCCC#CCO)=C(C)C1=O`, the Potency result is “inactive”. In the case of `[O-][n+]1ccc(Cl)cc1`, the Potency result was “inactive”. Consider `c1ccc(CCNc2nc(-c3ccccc3)cs2)cc1`, for which the Potency result is “inactive”. On the same count and under the same terms, next, `O=C(Cl)c1cc(Cl)cc(Cl)c1`: “inactive”. `Cc1c(Nc2ncccc2C(=O)O)cccc1C(F)(F)F`: the fluorescence, % of fluorescent control is -0.115% [at 18.6 µM] (inactive). In the case of `CCCCCCCCCCCCCCCCC(=O)O`, the Potency entry is “inactive”. Consider `CCCCCCCCCCCCCCCCN`, for which the Potency result was “inactive”. For the compound `O=C(O)CCc1nc2ccccc2[nH]1`, the Potency result was “inactive”. Consider `O=C1CCCN1CCO`, for which the Potency result was “inactive”. Regarding `CCOc1ccc(NC(C)=O)cc1N`, the Potency result is “inactive”. Regarding `O=C(O)c1c2ccccc2cc2ccccc12`, the Potency entry was “inactive”. For the compound `Cc1nc2sccn2c(=O)c1CCN1CCC(=C(c2ccc(F)cc2)c2ccc(F)cc2)CC1`, the Potency entry was “inactive”. As to `Nc1ncnc2c1ncn2[C@@H]1O[C@H](CO)[C@@H](O)[C@H]1O`, the Potency result is “inactive”. `C[C@H]1C[C@H]2[C@@H]3CCC4=CC(=O)C=C[C@]4(C)[C@@]3(F)[C@@H](O)C[C@]2(C)[C@@]1(O)C(=O)COP(=O)(O)O`: the Potency entry is “inactive”. As for `O=c1[nH][nH]c2ccccc12`, the Potency entry is “inactive”.

With `CC(CCl)OC(C)CCl` (stereo not given), the Potency entry was “inactive”. Regarding `O=C(Nc1ccc2c(c1)Cc1ccccc1-2)C(F)(F)F`, the Potency entry is “inactive”. On the same count and under the same terms, as for `O=C(Cl)c1ccc(F)c(Cl)c1`, the entry is “inactive”; as for `O=C(OCCCCCOC(=O)c1ccccc1)c1ccccc1`, “inactive”. Same read-out and setting: as for `OCC(O)c1ccccc1` (stereo not given), the entry is “inactive”; as for `C=CCCC`, “inactive”. Same read-out and setting: next, `CCCC(=O)OCCC(C)C`: “inactive”; `CC(O)C(C)O` (stereo not given): “inactive”; `Cc1c(-c2cccnc2)c2ccccc2n1CCCCC(=O)O`: “inactive”. On to `O=C(O)c1cc(C(=O)O)c(C(=O)O)cc1C(=O)O`, for which the Potency entry is “inactive”. On the same count and under the same terms, as for `CCOCCn1c(N2CCCN(C)CC2)nc2ccccc21`, the entry is “inactive”; as for `CC(C(=O)O)c1ccc(/C=C2\CCCCC2=O)cc1` (stereo not given), “inactive”. For `O=C1c2ccccc2C(=O)c2c1ccc(O)c2O`, the Potency entry was “inactive”. With `CCC(=O)O[C@@H]1C[C@H]2CC[C@]1(C)C2(C)C`, the Potency result was “inactive”. Turning to `CC(=O)c1cccnc1`, the Potency result is “inactive”. On to `Cc1ccc(S(=O)(=O)NC(=O)NC2CCCC2)cc1`, for which the Potency entry was “inactive”. `OCCCO`: the Potency result is “inactive”. On the same count and under the same terms, as for `FC1(F)C(F)(F)C(F)(F)C2(F)C(F)(C1(F)F)C(F)(F)C(F)(F)C1(F)C(F)(F)C(F)(F)C(F)(F)C(F)(F)C12F` (stereo not given), the entry is “inactive”; as for `O=[N+]([O-])c1ccccc1CCO`, “inactive”; as for `NC(=O)c1ccccc1C(N)=O`, “inactive”. On the same count and under the same terms, next, `O=C1C=CCCC1`: “inactive”. Same read-out and setting: as for `CC1(C)C(=O)NC(=O)N1CO`, the entry is “inactive”. Turning to `O=C(O)c1ccccc1-n1cc(C(=O)O)c(=O)c2cc(Nc3c(F)cc(F)cc3Cl)c(Cl)cc21`, the Potency entry is “inactive”.

Regarding `Clc1cccc(C(c2ccc3nc[nH]c3c2)n2ccnc2)c1` (stereo not given), the Potency entry was “inactive”. Regarding `CC(O)CN` (stereo not given), the Potency entry was “inactive”.

The values above are taken from PubChem BioAssay (Tox21).
